# Test results reported in PubChem BioAssay AID1508601 (ICCB-Longwood Screening Facility, Harvard Medical School, 2020).
# “And” between values parts separate entries of the source, which are not always exact repeats. Identical values can stand only once. Out of some 5,700 compounds screened, about 85 (1%) were called active. Cut-off read from the data, not from the text of the source: active = p53-positive nuclei above about 36% (passing the limit was not always enough); inactive = the rest. This excerpt belongs to a sample that is enriched for actives.
# Experiments:
# [1] = p53 stabilisation in HPV-positive human cells, imaging, p53-positive nuclei imaging, 24 h, 48 h (AID 1508601); settings: 24/48 h
# [2] = target: Cellular tumor antigen p53 (Homo sapiens) (UniProt P04637); assay: as above; settings: 24/48 h, stronger effect = higher value
# [3] = measured here: cell number at 24 h, Library stock concentration: 10 mM
# [4] = measured here: cell number at 48 h, Library stock concentration: 10 mM
# [5] = Library stock concentration: 10 mM
# [6] = measured here: p53 positive nuclei at 24 h, Library stock concentration: 10 mM
# [7] = measured here: cell number at 24 h, Library stock concentration: 3.33 mM
# [8] = measured here: cell number at 48 h, Library stock concentration: 3.33 mM
# [9] = Library stock concentration: 3.33 mM
# [10] = measured here: p53 positive nuclei at 24 h, Library stock concentration: 3.33 mM
# Sequence of Cellular tumor antigen p53 (Homo sapiens) (P04637 whole entry, looked up): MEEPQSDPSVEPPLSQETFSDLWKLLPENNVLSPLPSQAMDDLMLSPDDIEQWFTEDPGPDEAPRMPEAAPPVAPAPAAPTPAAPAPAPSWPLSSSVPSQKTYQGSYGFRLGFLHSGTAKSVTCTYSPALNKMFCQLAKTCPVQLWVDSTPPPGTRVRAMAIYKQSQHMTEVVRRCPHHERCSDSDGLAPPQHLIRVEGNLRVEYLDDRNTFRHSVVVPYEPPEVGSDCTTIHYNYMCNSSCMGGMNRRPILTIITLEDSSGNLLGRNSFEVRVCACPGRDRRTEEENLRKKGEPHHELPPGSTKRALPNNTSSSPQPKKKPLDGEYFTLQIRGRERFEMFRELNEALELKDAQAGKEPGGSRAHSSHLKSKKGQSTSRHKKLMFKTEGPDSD
smiles,measurement,setting,value
CCOC(=O)c1sc(NC(=O)c2ccco2)c(SC#N)c1C,"nuclei count, normalised","[1]; measured here: cell number at 24 h, Library stock concentration: 500 nM",118%
same,"nuclei count, normalised","[1]; measured here: cell number at 24 h, Library stock concentration: 1.5 uM",119%
same,"nuclei count, normalised","[1]; measured here: cell number at 24 h, Library stock concentration: 4.6 uM",115%
same,"nuclei count, normalised","[1]; measured here: cell number at 24 h, Library stock concentration: 13.7 uM",107%
same,"nuclei count, normalised","[1]; measured here: cell number at 24 h, Library stock concentration: 41 uM",124%
same,"nuclei count, normalised","[1]; measured here: cell number at 24 h, Library stock concentration: 123 uM",109%
same,"nuclei count, normalised","[1]; measured here: cell number at 24 h, Library stock concentration: 370 uM",113%
same,"nuclei count, normalised","[1]; measured here: cell number at 24 h, Library stock concentration: 1.111 mM",114%
same,"nuclei count, normalised","[1]; measured here: cell number at 24 h, Library stock concentration: 3.333 mM",103%
same,"nuclei count, normalised",[1]; [3],97.4%
same,"nuclei count, normalised","[1]; measured here: cell number at 48 h, Library stock concentration: 500 nM",111%
same,"nuclei count, normalised","[1]; measured here: cell number at 48 h, Library stock concentration: 1.5 uM",109%
same,"nuclei count, normalised","[1]; measured here: cell number at 48 h, Library stock concentration: 4.6 uM",104%
same,"nuclei count, normalised","[1]; measured here: cell number at 48 h, Library stock concentration: 13.7 uM",103%
same,"nuclei count, normalised","[1]; measured here: cell number at 48 h, Library stock concentration: 41 uM",110%
same,"nuclei count, normalised","[1]; measured here: cell number at 48 h, Library stock concentration: 123 uM",106%
same,"nuclei count, normalised","[1]; measured here: cell number at 48 h, Library stock concentration: 370 uM",110%
same,"nuclei count, normalised","[1]; measured here: cell number at 48 h, Library stock concentration: 1.111 mM",112%
same,"nuclei count, normalised","[1]; measured here: cell number at 48 h, Library stock concentration: 3.333 mM",106%
same,"nuclei count, normalised",[1]; [4],101%
same,"p53-positive nuclei, normalised",[2]; Library stock concentration: 500 nM,0.102% (inactive)
same,"p53-positive nuclei, normalised",[2]; Library stock concentration: 1.5 uM,-0.24% (inactive)
same,"p53-positive nuclei, normalised",[2]; Library stock concentration: 4.6 uM,-0.158% (inactive)
same,"p53-positive nuclei, normalised",[2]; Library stock concentration: 13.7 uM,-0.0345% (inactive)
same,"p53-positive nuclei, normalised",[2]; Library stock concentration: 41 uM,0.07% (inactive)
same,"p53-positive nuclei, normalised",[2]; Library stock concentration: 123 uM,0.0394% (inactive)
same,"p53-positive nuclei, normalised",[2]; Library stock concentration: 370 uM,0.143% (inactive)
same,"p53-positive nuclei, normalised",[2]; Library stock concentration: 1.111 mM,0.138% (inactive)
same,"p53-positive nuclei, normalised",[2]; Library stock concentration: 3.333 mM,0.637% (inactive)
same,"p53-positive nuclei, normalised",[2]; [5],1.1% (inactive)
same,"p53-positive nuclei, normalised","[2]; measured here: p53 positive nuclei at 24 h, Library stock concentration: 500 nM",-0.0629%
same,"p53-positive nuclei, normalised","[2]; measured here: p53 positive nuclei at 24 h, Library stock concentration: 1.5 uM",-0.173%
same,"p53-positive nuclei, normalised","[2]; measured here: p53 positive nuclei at 24 h, Library stock concentration: 4.6 uM",-0.116%
same,"p53-positive nuclei, normalised","[2]; measured here: p53 positive nuclei at 24 h, Library stock concentration: 13.7 uM",-0.111%
same,"p53-positive nuclei, normalised","[2]; measured here: p53 positive nuclei at 24 h, Library stock concentration: 41 uM",-0.122%
same,"p53-positive nuclei, normalised","[2]; measured here: p53 positive nuclei at 24 h, Library stock concentration: 123 uM",0.00346%
same,"p53-positive nuclei, normalised","[2]; measured here: p53 positive nuclei at 24 h, Library stock concentration: 370 uM",0.0563%
same,"p53-positive nuclei, normalised","[2]; measured here: p53 positive nuclei at 24 h, Library stock concentration: 1.111 mM",0.34%
same,"p53-positive nuclei, normalised","[2]; measured here: p53 positive nuclei at 24 h, Library stock concentration: 3.333 mM",1.08%
same,"p53-positive nuclei, normalised",[2]; [6],2.09%
CN1CCc2c(c3ccccc3n2Cc2ccc(C(=O)NO)cc2)C1,"nuclei count, normalised","[1]; measured here: cell number at 24 h, Library stock concentration: 46 uM",117%
same,"nuclei count, normalised","[1]; measured here: cell number at 24 h, Library stock concentration: 278 uM",120%
same,"nuclei count, normalised","[1]; measured here: cell number at 24 h, Library stock concentration: 1.67 mM",115%
same,"nuclei count, normalised",[1]; [7],110% and 92.2%
same,"nuclei count, normalised",[1]; [3],114%
same,"nuclei count, normalised","[1]; measured here: cell number at 48 h, Library stock concentration: 46 uM",119%
same,"nuclei count, normalised","[1]; measured here: cell number at 48 h, Library stock concentration: 278 uM",116%
same,"nuclei count, normalised","[1]; measured here: cell number at 48 h, Library stock concentration: 1.67 mM",110%
same,"nuclei count, normalised",[1]; [8],102% and 95.4%
same,"nuclei count, normalised",[1]; [4],107%
same,"p53-positive nuclei, normalised",[2]; Library stock concentration: 46 uM,-0.237% (inactive)
same,"p53-positive nuclei, normalised",[2]; Library stock concentration: 278 uM,0.0738% (inactive)
same,"p53-positive nuclei, normalised",[2]; Library stock concentration: 1.67 mM,0.201% (inactive)
same,"p53-positive nuclei, normalised",[2]; [9],-0.139% (inactive) and -0.349% (inactive)
same,"p53-positive nuclei, normalised",[2]; [5],-0.117% (inactive)
same,"p53-positive nuclei, normalised","[2]; measured here: p53 positive nuclei at 24 h, Library stock concentration: 46 uM",-0.158%
same,"p53-positive nuclei, normalised","[2]; measured here: p53 positive nuclei at 24 h, Library stock concentration: 278 uM",-0.207%
same,"p53-positive nuclei, normalised","[2]; measured here: p53 positive nuclei at 24 h, Library stock concentration: 1.67 mM",-0.0538%
same,"p53-positive nuclei, normalised",[2]; [10],-0.314% and -0.356%
same,"p53-positive nuclei, normalised",[2]; [6],-0.152%
COc1cc(C(=O)NS(=O)(=O)c2ccccc2C)ccc1Cc1cn(C)c2ccc(NC(=O)OC3CCCC3)cc12,"nuclei count, normalised","[1]; measured here: cell number at 24 h, Library stock concentration: 80 uM",110%
same,"nuclei count, normalised","[1]; measured here: cell number at 24 h, Library stock concentration: 400 uM",108%
same,"nuclei count, normalised","[1]; measured here: cell number at 24 h, Library stock concentration: 2 mM",113%
same,"nuclei count, normalised",[1]; [7],103%
same,"nuclei count, normalised",[1]; [3],105%
same,"nuclei count, normalised","[1]; measured here: cell number at 24 h, concentration not given here",89.5%
same,"nuclei count, normalised","[1]; measured here: cell number at 48 h, Library stock concentration: 80 uM",113%
same,"nuclei count, normalised","[1]; measured here: cell number at 48 h, Library stock concentration: 400 uM",108%
same,"nuclei count, normalised","[1]; measured here: cell number at 48 h, Library stock concentration: 2 mM",111%
same,"nuclei count, normalised",[1]; [8],108%
same,"nuclei count, normalised",[1]; [4],105%
same,"nuclei count, normalised","[1]; measured here: cell number at 48 h, concentration not given here",92.4%
same,"p53-positive nuclei, normalised",[2]; Library stock concentration: 80 uM,-0.138% (inactive)
same,"p53-positive nuclei, normalised",[2]; Library stock concentration: 400 uM,0.119% (inactive)
same,"p53-positive nuclei, normalised",[2]; Library stock concentration: 2 mM,-0.133% (inactive)
same,"p53-positive nuclei, normalised",[2]; [9],-0.0165% (inactive)
same,"p53-positive nuclei, normalised",[2]; [5],0.0919% (inactive)
same,"p53-positive nuclei, normalised",[2]; concentration not given here,-0.151% (inactive)
same,"p53-positive nuclei, normalised","[2]; measured here: p53 positive nuclei at 24 h, Library stock concentration: 80 uM",-0.0129%
same,"p53-positive nuclei, normalised","[2]; measured here: p53 positive nuclei at 24 h, Library stock concentration: 400 uM",-0.0637%
same,"p53-positive nuclei, normalised","[2]; measured here: p53 positive nuclei at 24 h, Library stock concentration: 2 mM",0.0356%
same,"p53-positive nuclei, normalised",[2]; [10],-0.167%
same,"p53-positive nuclei, normalised",[2]; [6],0.0472%
same,"p53-positive nuclei, normalised","[2]; measured here: p53 positive nuclei at 24 h, concentration not given here",0.0267%
